Assay outcomes as filed in PubChem BioAssay.
The sample as a whole holds a higher share of hits than the screen did.
NS1 inh: blocks influenza NS1 protein function; Potency, µM (top dose mostly 46.1 µM); hit rate 0.4% among 270,000; AID 2326; also: actives are rising curves; nearly all actives have a fitted effect of over 50% in size
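Compounds were scored for reversing the slow growth caused by influenza A NS1 in S. cerevisiae, measured by optical density at 600 nm. Assay medium contained 2% galactose at pH 6.0; NS1-free yeast of the same strain were the positive control.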
SARS PLP yeast: SARS-CoV PLP inhibition in yeast | S. cerevisiae expressing SARS-CoV PLpro, growth rescue | Potency, µM (doses to about 32.9 µM), usual class: activators | hit rate 0.19% among 330,000; also: nearly all actives have a fitted effect of over 55% in size
Shiga inhibitor: blocks Shiga toxin action in Vero cells | hit rate 9.2% among 290,000 | AID 2315 | Vero cells, Shiga toxin protein synthesis inhibition reporter | inhibition, % at 38.7 µM; in the data active = inhibition mostly above about 28%, no sharp cut-off; inactive = mostly below about 43%
Tb PYK inh: inhibitors of Trypanosoma brucei pyruvate kinase; TbPYK enzyme, Kinase-Glo Plus ATP luminescence, 45 min; Potency, µM (highest dose often 76.8 µM), actives largely listed as inhibitors; hit rate 0.12% among 410,000; AID 624173; active = well fitted curve in the direction sought with a large enough effect; inconclusive = small, poorly fitted or top-dose-only effect, or another doubt; inactive = no such curve, though single readings can be large; an effect the other way counts as inactive or inconclusive; also: nearly all actives have a fitted effect of over 50% in size
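Activity of T. brucei pyruvate kinase was followed by Kinase-Glo Plus luminescence after the enzyme reacted 45 min at room temperature with 130 uM ADP (final) and substrate. Test compounds were added before ADP at multiple concentrations.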
CHX counter: affects cycloheximide protein synthesis inhibition readout, counter-screen; cell reporter, cycloheximide protein synthesis inhibition counterscreen; max response, %; hit rate 12% among 300,000; in the data active = max response mostly above about 13%, no sharp cut-off; inactive = mostly below about 14%; also: read at 38.3 µM for the half of the compounds with a filed dose
LmPK inh: inhibitors of Leishmania mexicana pyruvate kinase; Potency, µM (doses to about 57.5 µM), actives largely listed as inhibitors; hit rate 0.37% among 290,000; purified LmPK, Kinase-Glo ATP luminescence, 1 h; Q27686; active = well fitted curve in the direction sought with a large enough effect; inconclusive = small, poorly fitted or top-dose-only effect, or another doubt; inactive = no such curve, though single readings can be large; an effect the other way counts as inactive or inconclusive
Target sequence (Q27686 whole entry, looked up): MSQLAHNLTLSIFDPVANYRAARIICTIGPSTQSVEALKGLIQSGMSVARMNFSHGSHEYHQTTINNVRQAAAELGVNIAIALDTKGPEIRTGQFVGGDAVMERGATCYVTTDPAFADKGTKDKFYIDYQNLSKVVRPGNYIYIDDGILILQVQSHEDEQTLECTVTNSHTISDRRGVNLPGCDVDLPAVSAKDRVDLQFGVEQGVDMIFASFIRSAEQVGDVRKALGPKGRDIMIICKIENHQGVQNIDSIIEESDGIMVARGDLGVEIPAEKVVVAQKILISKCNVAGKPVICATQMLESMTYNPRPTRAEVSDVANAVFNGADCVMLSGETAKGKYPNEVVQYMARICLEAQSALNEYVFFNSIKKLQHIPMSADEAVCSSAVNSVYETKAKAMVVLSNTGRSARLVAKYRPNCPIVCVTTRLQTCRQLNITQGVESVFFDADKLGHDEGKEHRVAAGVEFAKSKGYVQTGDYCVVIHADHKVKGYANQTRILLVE
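Screened at intermediate enzyme activity to detect both inhibitors and activators: LmPK at 0.1 nM, with a 0.5 nM enzyme column as activation reference. PEP 0.5 mM, ADP 0.1 mM; ATP detected by luminescence after 1 h.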
A number is an active result; i = inactive; ? = inconclusive; nt = no result given; + = active, no number. Unless noted, calls follow the shape of the full dose curve.

SMILES	NS1 inh	SARS PLP yeast	Shiga inhibitor	Tb PYK inh	CHX counter	LmPK inh
C=CCn1c(C)cc(C(=O)CSc2nc3ccccc3o2)c1C	i	i	110	i	62	i
c1ccc(-c2csc(-c3cccnc3)n2)cc1	i	i	88.6	i	27.8	i
COc1cccc(-c2noc(-c3ccoc3C)n2)c1	nt	i	123	i	39	i
S=C(Nc1ccc(Cl)cc1)N1CCN(Cc2ccccc2)CC1	i	i	i	i	i	i
Cc1ccc(NC(=O)CCCC2CCCCC2)c(O)c1	i	i	109	i	34	i
O=C(Nc1ccc2c(c1)OCO2)c1ccc(N2CCCC2)c([N+](=O)[O-])c1	i	i	i	i	34.4	i
Fc1cccc(Cl)c1CSc1ccc(-c2cccnc2)nn1	nt	i	143	i	36	i
CCOC(=O)C1CCCN(C(=O)CSc2nc(C)cc(C)n2)C1 (centres undefined)	i	i	i	i	i	i
COc1ccc(C(=O)C(CN2CCCC2)c2ccccc2)cc1 (centres undefined)	i	i	i	i	25	i
CC(=O)/C(=C/c1ccc(N(C)C)cc1)C(=O)c1ccccc1	i	i	i	i	i	i
CC(C)OC(=O)C1OC1(C)c1ccccc1 (centres undefined)	nt	nt	nt	i	nt	nt
COc1ccc(-n2nc([N+](=O)[O-])c(=NCCC3=CCCCC3)n2O)cc1	i	i	i	i	32	i
Nc1n[nH]c(N)c1N=Nc1ccc2c(c1)OCO2	i	i	96.9	i	35.9	i
Cc1ccc(NC(=O)COc2ccc(Br)cc2C)cc1	i	i	91.2	i	69.8	i
CCC(C)c1ccc(NC(=O)C2CC2)cc1 (centres undefined)	i	i	59	i	25	i
O=S(=O)(Nc1ccc(-n2cnnn2)cc1)c1cccc(Cl)c1	nt	i	nt	i	nt	nt
Cc1cc(N/N=C/c2ccc(O)c(C)c2O)nc(-c2ccccc2O)n1	i	i	i	i	24.6	i
CCNC(=S)NNC(=O)c1cc(-c2cccc(C)c2)nc2ccccc12	i	i	i	i	21	?
COc1ccc(-n2nc([N+](=O)[O-])c(=NCCc3ccc(C)cc3)n2O)cc1	nt	i	i	i	i	i
COC(=O)Cc1[nH]n(-c2nc3ccccc3s2)c(=O)c1C(C)=O	i	i	i	i	17	i
O=c1[nH]c(/C=C/c2ccccc2Cl)nc2ccccc12	i	i	106	i	40	i
CCCCCC(=O)NNC(=O)c1c(O)c2ccccc2n(CC)c1=O	i	i	59	i	19	i
CC(C)COC(=O)N(C)C[C@H]1OCc2cnnn2CCCC(=O)N([C@H](C)CO)C[C@H]1C	nt	nt	nt	i	nt	nt
COc1cccc(-c2cc(C(=O)Nc3ccccc3SC)no2)c1	i	i	35	i	36	i
Cc1ccccc1CSc1nnc(-c2cnccn2)n1C	i	i	57.1	i	30.6	i
SMILES	NS1 inh	SARS PLP yeast	Shiga inhibitor	Tb PYK inh	CHX counter	LmPK inh
CCc1ccc(NC(=O)C2C3/C=C\CCCCC32)cc1 (centres undefined)	i	i	+	i	37	i
COc1ccc(-c2cc(C(=O)NCc3ccco3)c3ccccc3n2)c(OC)c1	i	i	i	i	i	i
CCOc1cccc(C2C(C(=O)c3ccco3)=C(O)C(=O)N2c2nnc(C)s2)c1 (centres undefined)	nt	i	nt	i	nt	nt
COc1ccc(-c2cc(=O)c3cc(O)ccc3o2)cc1	i	i	62	i	53	i
COc1ccc(NC(=O)NC2(C(=O)N3CCOCC3)CCCCC2)cc1	i	i	i	i	21.8	i
CCCN1C(=O)/C(=C/c2nc3ccccc3c(=O)[nH]2)c2cc(C)ccc21	i	i	i	i	11	i
CS(=O)(=O)Nc1cccc(NC(=O)C2Cc3c(-c4cccc(F)c4)ccnc3O2)c1 (centres undefined)	nt	nt	nt	i	nt	nt
Cc1cc(C(=O)NC2CC(C)(C)Cc3c2cnn3-c2ccc(F)cc2)no1 (centres undefined)	i	i	37	i	i	i
O=C(/C=C/c1cccc(Cl)c1)NCCc1ccccc1	i	i	107	i	65	i
CCN(CC)CCNc1nc2nonc2nc1NCCN(CC)CC	i	i	i	i	i	i
CCCn1cc(S(=O)(=O)c2cccc(Cl)c2)c(=O)c2cc(F)c(N3CCN(CC)CC3)cc21	nt	nt	nt	i	nt	nt
O=C(Nc1cc2c(cc1Cl)OCCCO2)c1ccccc1	i	i	98.9	i	31.4	i
c1ccc(COc2ccc(-c3csnn3)cc2)cc1	i	i	60	i	60	i
CN(C)c1ccc(-c2nc(-c3cccs3)c(-c3cccs3)[nH]2)cc1	nt	nt	nt	i	nt	nt
CC/C(=N/NC(=O)c1ccc(Br)cc1)c1ccc(OCCN2CCOCC2)cc1	i	i	52	i	i	i
O=C(CSCc1ccccc1)N/N=C/c1ccccc1OCc1ccccc1	i	i	i	i	i	i
COC(=O)c1ccccc1NC(=O)C1=CC(c2ccc3c(c2)OCO3)=NS(=O)(=O)N1C	nt	nt	nt	i	nt	nt
COc1cccc(C(O)c2nc(-c3cnn(C)c3)cs2)c1 (centres undefined)	nt	nt	nt	i	nt	nt
CC(C)NCc1nnc(-c2ccccc2Cl)o1	nt	i	39	i	i	i
CN1CCN(CCCNC(=O)C2CCN(c3nnc(-n4cccc4)s3)CC2)CC1	i	i	i	i	i	i
CCC(C)(C)NC(=O)C(c1ccc(OC)cc1)N(C(=O)CCC(=O)Nc1cc(C)on1)c1ccc2c(c1)OCCO2 (centres undefined)	i	i	i	i	i	i
CC(=O)N1CCN(c2ccc(Oc3ncnc4sccc34)cc2)CC1	i	i	i	i	i	i
CN(C(=O)Cn1c(=O)n(Cc2ccc(C(=O)NCc3ccc4c(c3)OCO4)cc2)c(=O)c2ccccc21)c1ccccc1	nt	nt	nt	i	nt	nt
O=S(=O)(c1ccc2c(c1)OCO2)N1CCN(c2nnnn2-c2ccccc2)CC1	i	i	i	i	36	i
Cc1ccc(COc2ccc(CNCCCN3CCCCCC3=O)cc2)cc1	i	i	70.2	i	25.7	i
CC1(C)O[C@@H]2[C@H](O1)[C@@H](COS(=O)(=O)O)O[C@H]2n1cc(Br)c(=O)[nH]c1=O	nt	i	nt	i	nt	nt
O=C(NCc1ccc2[nH]c3c(c2c1)CCCC3)c1ccc(S(=O)(=O)N2CCOCC2)cc1	?	i	i	i	i	i
O=S(=O)(c1ccc(Cl)cc1)c1nnn2c1nc(NCc1ccccc1)c1sccc12	nt	nt	nt	i	nt	nt
COc1cccc(CCNC(=O)c2c(O)nc3ccccn3c2=O)c1	nt	nt	nt	i	nt	nt
COc1ccc(/C(C)=N/Nc2nc3ccccc3nc2C)cc1OC	i	i	57	i	34	i
